# Source: PubChem BioAssay AID624418 (National Center for Advancing Translational Sciences (NCATS), 2012)
# The whole screen tested about 410,000 compounds, of which about 530 (0.13%) were called active. Another 5% or so got no clear call; they are omitted. The call rests on the fitted dose curve; in most records, active means well fitted inhibition curve with a large enough effect; inconclusive means small, poorly fitted or top-dose-only effect, or another doubt; inactive means no such curve, though single readings can be large or run the other way. This excerpt belongs to a sample that is enriched for actives.
# Experiment: qHTS of GLP-1 Receptor Inverse Agonists: Cytotox Screen;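 further: loss of luciferase light is scored as toxicity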
# Details: HEK293 cAMP-luciferase reporter cells, luminescence, 24 h; series mostly up to 38.3 µM; activity change, negative = inhibition: at the top concentration
# Text: The overall goal of this project was to develop a novel assay for discovering small molecule ligands for class B1 G protein-coupled receptors (GPCRs). Very few agonists (or inverse agonists) with generally weak activity for this entire group of physiologically important receptors are known to date. To establish proof-of-principle that this critical bottleneck can be overcome with a suitable screening approach, our studies focused on the class B1 receptor for glucagon-like peptide-1 (GLP-1R), a potential therapeutic target for diabetes and neurodegenerative disease.
# The assay was developed using a cell-based functional readout. Toward this goal, stably transfected HEK293 cell clones were established that co-express (i) a cAMP-responsive luciferase reporter gene, and (ii) constitutively active GLP-1R that upon ligand interaction inhibit (inverse agonists) the luciferase activity. In addition, two control cell lines were developed: (i) one that express only the cAMP-responsive reporter gene to enable initial exclusion of GLP-1R independent effects of candidate probes; and (ii) one with the reported gene cloned with another constitutively active orphan receptor GPR119 to enable exclusion of GLP-1R independent inhibitor effects of candidate inverse agonists.
# To that end, this assay was optimized for 1536-well format and screened against the MLSMR. Then the same collection was run in this cytotoxicity assay where inhibition was the undesired outcome.
# NIH Molecular Libraries Probe Production Network [MLPCN]
# NIH Chemical Genomics Center [NCGC]
# PI Name: Martin Beinborn, Tufts Medical Center
# Six ul of cell suspension (200 cells/uL in DMEM + 10% Nu serum + 1% pen-strep) is dispensed in a white solid 1536-well plate. The plates are incubated for 12 hours at 37 deg C at 5% CO2 followed by addition of 23 nL compounds. After 24 hr incubation at 37 deg C and 5% CO2, 3 uL of luciferase assay detection reagent is added. A luminescence read is obtained on the PerkinElmer Viewlux after 12 min incubation at room temperature.
# On the % scale 0 is the no-effect control and ±100 the full control effect; potency means the concentration at half of the fitted maximal effect.
SMILES,Potency,"activity change, negative = inhibition"
COc1cccc2sc3cc(NCC[C@@H]4CCCN4C)ccc3c(=O)c12,,221% (inactive)
CCN(CC)CCCC(C)n1c2nc(=O)[nH]c(=O)c-2nc2cc(Cl)ccc21 (stereo not given),,490% (inactive)
Cc1ccc(NC(=O)N(Cc2ccc3c(c2)OCO3)C2CCN(Cc3ccccc3)CC2)cc1F,,-0.237% (inactive)
NS(=O)(=O)c1ccc(NC(=O)COC(=O)c2c3c(nc4ccccc24)/C(=C\c2ccc4c(c2)OCO4)CCC3)cc1,,80.2% (inactive)
O=C(Nc1ccc(OC(F)(F)F)cc1)c1ccc2c(c1)no[n+]2[O-],11.2 µM (active),
O=C(Nc1ccc(Cl)cn1)Nc1cccs1,,49.1% (inactive)
COc1ccccc1OC(=O)c1ccc(C)c(S(=O)(=O)N2CCOCC2)c1,,0.53% (inactive)
c1cc2c(c(NC3=NCCCS3)c1)CCCC2,,-18% (inactive)
CCOC(=O)[C@]12Cc3cc(OC)ccc3[C@H]1N(C(C)C)C(=O)c1ccccc12,,-28.2% (inactive)
Cc1cccc(Cn2cccc(C(=O)Nc3ccc4c(c3)OCCO4)c2=O)c1,,4.23% (inactive)
C=CC(=O)Nc1ccc(Nc2ccnc(Nc3ccc(N4CCN(C)CC4)cc3)n2)cc1,10 µM (active),
COc1ccc(-c2nc3cnccn3c2NC2CCCCC2)cc1-c1cccc(Cl)c1,,77.1% (inactive)
CC(C)c1ccc(C=NNc2ccc([N+](=O)[O-])cn2)cc1,,44.1% (inactive)
Cc1cc(C)c2c(c1)cc(C)c1nnc(SCC(=O)Nc3cc(C)on3)n12,10 µM (active),
O=C(Nc1nnc(-c2ccccc2)o1)c1cccc(S(=O)(=O)N2CCOCC2)c1,10 µM (active),
O=C1N[C@H](Cc2c[nH]c3ccccc23)COC(=O)[C@H](Cc2ccc(F)cc2)C/C=C\C[C@H]1CC(=O)N(CCO)Cc1ccccc1,,-58.3% (inactive)
Nc1ccc(-c2sc(N)nc2-c2ccccc2)cc1,,184% (inactive)
NC(=O)c1sc2nc3c(c(-c4ccccc4)c2c1N)CCC3,,56.3% (inactive)
CCC1(CC(C)c2ccccc2)C(=O)NC(=O)NC1=O (stereo not given),,9.72% (inactive)
COc1ccc(CS(=O)/C(Cl)=C(/Cl)C(=O)Nc2ccc(OC)nc2)cc1 (stereo not given),3.98 µM (active),
O=C(c1cc(S(=O)(=O)N2CCOCC2)ccc1F)N1CCC2(CC1)OCCO2,,-20.6% (inactive)
CCc1ccc(OCC(=O)N2CCN(CC(=O)Nc3ccccc3Cl)CC2)cc1,,-14.3% (inactive)
Cc1nnc(NC(=O)c2cccn(Cc3cccc(F)c3)c2=O)s1,,4.13% (inactive)
C=CCC[C@@H](Cc1ccc(F)cc1)C(=O)OC[C@H](Cc1c[nH]c2ccccc12)NC(=O)[C@@H](CC=C)CC(=O)N(CCO)Cc1ccccc1,,7.51% (inactive)
CCOc1ccc2nc(Nc3nc4ccc(NC(C)=O)cc4s3)sc2c1,,37.9% (inactive)
